Reference: ChEMBL document CHEMBL3988442, “University of Dundee, Small-Polar-MMV Screening Library” (2021)

target: AMP-activated protein kinase, AMPK (Homo sapiens) (UniProt P54646+O43741+P54619+Q9UGJ0+Q9Y478+Q13131+Q9UGI9); assay: AMP-dependent Kinase enzyme assay. An in vitro enzyme assay that detects ADP turnover that is directly proportional to AMPK activity. This uses naive AMPK that is activated during the assay with MK-8722; type: functional; set-up: scale not given: direction of the effect not stated beside the values; conditions: 30 µM

Structure (SMILES) | Percent Effect [%]
Cc1noc(C)c1C(=O)N(C)C(C)c1cccnc1 (stereo not given) | -4.48
COC[C@]1(O)CCN(c2cc(OC)ncn2)CC1(C)C | 20.7
Cc1nc(CN2CCCC2Cn2ccnc2C(C)C)nc2ccccc12 (stereo not given) | -10.6
Cc1ccc(OCc2occc2C(=O)N2C[C@@H]3[C@@H](CN(C)C)[C@@H]3C2)cc1 | 14
CCCN(CCO)C(=O)c1cc(COc2ccc3c(c2)CCCC3)on1 | 5.46
CCNC(=O)NCc1ccc(-n2ccc(C(F)(F)F)n2)cc1 | -2.79
COC(CNC(=O)CNC(=O)c1ccccc1)c1cccc(Cl)c1 (stereo not given) | 4.84
CC(C)COc1cncc(N2CCCN(CC(F)(F)F)CC2)n1 | 3.81
Cc1ccnc(NC(=O)c2ccc(C)o2)c1 | 9.16
COCCN(Cc1ccccc1)C(=O)c1cnn(C)c1C | 2.02
Cc1ccc(S(=O)(=O)N(CCO)C2CC2)cc1N(C)C | -7.34
Cc1ccc(N2CCC(c3cc(Cc4ccccc4)n[nH]3)CC2)nn1 | 10.9
COc1ccc(C2(C(=O)N3C[C@@H](C(=O)O)[C@H](C(C)C)C3)CC2)cc1 | 2.55
O=C(NCC1CCCO1)Nc1nnc(C(F)(F)F)s1 (stereo not given) | 3.01
Cc1ocnc1C(=O)N1CC[C@@]2(O)CCN(C(=O)N3CCCC3)C[C@H]2C1 | 6.59
Cc1ccccc1CN1CCCC1c1cccc(Nc2nccs2)n1 (stereo not given) | 16.4
Cc1nn(C)c(C)c1C1CCCN1CC(=O)N(C)c1nccs1 (stereo not given) | 10.2
FC(F)(F)c1cc(C2CCCN(Cc3ccncc3)C2)n[nH]1 (stereo not given) | 3.39
CC1CN(C)CCN1C(=O)c1cccn1Cc1cccnc1 (stereo not given) | -3.9
CS(=O)(=O)N1CCCC(c2cccc(-c3ccccc3F)n2)C1 (stereo not given) | 12.2

Structure (SMILES) | Percent Effect [%]
CCc1c(C(=O)Nc2ccc(F)c(C(=O)NC)c2)cnn1CC(C)C | 11.4
Cn1cnc(S(=O)(=O)N2CCCC2c2ccnc3nccn23)c1 (stereo not given) | 0.76
CCCn1nnnc1COC(=O)C1Cc2cc(Cl)ccc2O1 (stereo not given) | 6.63
CCN(CCOC)C(=O)c1ccc2c(c1)nc(N1CC[C@H](O)C1)n2C | 3.21
N#Cc1ncn(CC(=O)N2CCCC2c2cccs2)n1 (stereo not given) | -12
COc1cc(Cl)ccc1CNC(=O)N(C)C(C)CS(C)(=O)=O (stereo not given) | -1.65
Cc1cc(Oc2ccc(NC(=O)C3CC3)cc2)cc(C2CCNCC2)n1 | -9.8
N#Cc1cccc(N2CCC(CO)(CCCc3ccccc3)CC2)n1 | 6.03
Cn1cc(CN2CCS(=O)(=O)C(C)(C)C2)cn1 | 5.13
CC(C)c1cc(C2CCN(C(=O)Cn3cnc4ccccc43)CC2)[nH]n1 | 10.5
COCCC1(C(=O)O)CCN(c2cc(C)c3ccccc3n2)CC1 | 3.32
CN(C)C(CNC(=O)c1ccnc(-n2cncn2)c1)c1ccccc1 (stereo not given) | -0.565
CC(NC(=O)N1CCCC1)c1ccc(S(N)(=O)=O)cc1 (stereo not given) | 9.72
CN1CC(c2ccccc2)CC2(CCN(Cc3ncc[nH]3)CC2)C1 (stereo not given) | -6.61
CCc1cnc(N2CCCC(CCC(N)=O)C2)nc1 (stereo not given) | -6.19
COCCNC(=O)c1cnc(C)nc1C | 3.33
NC(=O)C1CCN(c2ncccc2C(=O)N2CCc3ccccc32)C1 (stereo not given) | 2.58
CC(C)C(C)NC(=O)Nc1cccc(OCC#N)c1 (stereo not given) | -3.11
COCC[C@]1(O)CCN(CC(=O)NCc2ccccn2)C[C@H]1C | 9.06
CN(Cc1cccs1)Cc1nnsc1Cl | 12.6
